# According to PubChem BioAssay (NCATS):
# Unmarked numbers belong to inactive results. Records with an inconclusive call do not appear. Activity calls are given as the source filed them. Unless noted, calls come from the whole dose curve; as a rule, active = well fitted curve in either direction with a large enough effect (not every such curve was filed as active); inconclusive = small, poorly fitted or top-dose-only effect, or another doubt; inactive = flat fitted curve, though single readings scatter.
# Legend:
# [1] = target: Lysosomal acid glucosylceramidase (Homo sapiens) (UniProt P04062); test: Glucocerebrosidase-p2 (AID 348; in the data active = potency below about 10 µM; note: potency is the fitted concentration of half-maximal effect); conditions: purified GBA, blue fluorogenic substrate, 40 min
# Outline: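 Compounds titrated from 0.6 nM upwards against 0.2 nM enzyme in pH 5.9 citric acid/KH2PO4, taurocholate, tween-20; blue fluorogenic substrate 80 uM, 40 min room temperature, stopped and read Ex 365/Em 440 for AC50.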
# [2] = AP1 Signaling Pathway (AID 357); conditions: ME-180 AP-1-bla reporter, EGF-induced, beta-lactamase ratio, 5 h; at 7.69 µM (top of the series) unless noted;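 note: ME-180 reporter cells stimulated with EGF at its EC50 level; % is set by controls: 0 for no effect and ±100 for the full control effect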
# Outline: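 Beta-lactamase reporter under AP-1 response element, ME-180 background. Stimulus: EC50 EGF. Compound exposure 5 h, 37 °C. Detection: CCF4, 2.5 h RT, 460/530 nm. Values: AC50 from titration.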
# [3] = target: Cytochrome P450 1A2 (Homo sapiens) (UniProt P05177); test: p450-cyp1a2 (AID 410; calls by dose curve; note: potency is the fitted concentration of half-maximal effect); conditions: recombinant CYP1A2, luciferin-ME demethylation, luminescence; series mostly up to 57 µM
# Outline: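 Human CYP1A2 (20nM) demethylated Luciferin-ME at its Km (100uM) in 100mM KPO4. After 10 min compound preincubation, NADPH regeneration ran the reaction 60 min at room temperature. Luciferin was read by luminescence, normalized to 57 uM furafylline.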
# [4] = NFAT Signaling Pathway (AID 444); conditions: Jurkat NFAT-bla M1, carbachol, beta-lactamase ratio, 5 h; at 7.69 µM (top of the series) unless noted;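 note: carbachol stimulus at about its EC50 of 1 µM final; % is set by controls: 0 for no effect and ±100 for the full control effect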
# Outline: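 Read-out: CCF4 FRET ratio (460 nm/530 nm) after 1 h RT dye loading, used for %activity and AC50 from titration series. Cells: Jurkat NFAT-β-lactamase/M1 line, treated with compound plus 1 uM carbachol for 5 h, 37 °C.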
# [5] = Stat Signaling Pathway (AID 446); conditions: ME-180 SIE beta-lactamase reporter, IL-6 stimulated, 5 h; at 7.69 µM (top of the series) unless noted;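 note: ME-180 cervical cancer cells given 40 pM IL-6 alongside compound; SIE-controlled beta-lactamase reporter measured as 460/530 nm FRET emission ratio; % is set by controls: 0 for no effect and ±100 for the full control effect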
# Outline: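 ME-180 SIE-bla cells; overnight plating; cpd + IL-6 40 pM, 5 h, 37 C; LiveBLAzer 2.5 h RT; 460/530 nm emission ratio. Normalized to 300 pM IL-6 and 125 nM JAK inhibitor controls.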
# [6] = target: Glucocorticoid receptor (Homo sapiens) (UniProt P04150); test: GR-GFP Redistribution (AID 450;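 active = compounds whose dose series gives a full or clear partial fitted curve of increased nuclear translocation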; note: potency is the fitted concentration of half-maximal effect); conditions: U2OS GR-GFP nuclear translocation, laser cytometry, 2 h
# [7] = target: Glucocorticoid receptor (Homo sapiens) (UniProt P04150); test: GR-EFC Redistribution (AID 451; calls by dose curve; note: potency is the fitted concentration of half-maximal effect); conditions: CHO-K1 GR-EFC translocation, beta-gal luminescence, 2 h
# Outline: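 Translocation of GR-ED fusion to nuclear EA restores b-gal, read by luminescence after 1 h room-temperature detection. Engineered CHO-K1 biosensor cells, 1,000/well, exposed 2 h at 37 C to titrations up to 46 uM final.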
# [8] = target: Mitogen-activated protein kinase 10 (Mus musculus) (UniProt Q61831); test: JNK3 AlphaScreen Assay (AID 530); conditions: JNK3 lysate, c-Jun phosphorylation; series mostly up to 57.1 µM;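 note: kinase came from lysate of stimulated human HepG2 cells; signal reports phosphorylation of biotinylated GST-cJun 1-79 at Ser73 with 10 µM ATP; % is set by controls: 0 for no effect and ±100 for the full control effect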
# Outline: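 Room-temperature AlphaScreen kinase assay; pre-activated HepG2 lysate as JNK3 source, biotin-GST-cJun(1-79) substrate, 10 uM ATP, compound 15 min preincubation.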
# [9] = target: Cytochrome P450 3A4 (Homo sapiens) (UniProt P08684); test: qHTS Assay for Inhibitors and Substrates of Cytochrome P450 3A4 (AID 884; active = well fitted curve in the direction sought with a large enough effect; an effect the other way counts as inactive or inconclusive; note: potency is the fitted concentration of half-maximal effect; nearly all actives have a fitted effect of over 50% in size); conditions: recombinant CYP3A4, Luciferin-PPXE luminescence; series mostly up to 57.1 µM
# Outline: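 20 nM human CYP3A4 with 25 uM Luciferin-PPXE (at KM) in 200 mM KPO4, preincubated 10 min with compound; NADPH regeneration started a 60 min RT reaction. Luciferin detected by luminescence, normalized to 57 uM ketoconazole as full inhibition.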
# [10] = target: Cytochrome P450 3A4 (Homo sapiens) (UniProt P08684); test: qHTS Assay for Activators of Cytochrome P450 3A4 (AID 885; active = well fitted curve in the direction sought with a large enough effect; an effect the other way counts as inactive or inconclusive; note: nearly all actives have a fitted effect of over 65% in size); conditions: recombinant CYP3A4, Luciferin-PPXE luminescence, 60 min; series mostly up to 57.1 µM
# Outline: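 20nM CYP3A4 + 25uM Luciferin-PPXE (=KM), 200mM KPO4; cpd 10 min RT; NADPH regen, 60 min RT; stop w/ detection buffer, 20 min; luminescence. Normalized to 57 uM ketoconazole.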
# [11] = target: Cytochrome P450 2C19 (Homo sapiens) (UniProt P33261); test: qHTS Assay for Inhibitors and Substrates of Cytochrome P450 2C19 (AID 899; active = well fitted curve in the direction sought with a large enough effect; an effect the other way counts as inactive or inconclusive; note: potency is the fitted concentration of half-maximal effect; nearly all actives have a fitted effect of over 60% in size); conditions: recombinant CYP2C19, luciferin-H EGE luminescence; series mostly up to 57.1 µM
# Outline: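 Luminescence readout of luciferin formed from 10uM Luciferin-H EGE (KM level) by 5 nM CYP2C19 in 50mM KPO4. 60 min NADPH-driven reaction at 37C after 10 min compound preincubation; data scaled to 57uM ketoconazole inhibition.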
# [12] = target: Ubiquitin carboxyl-terminal hydrolase 1 (Homo sapiens) (UniProt O94782); test: Inhibitors of USP1/UAF1: Pilot qHTS (AID 504865; active = well fitted curve in the direction sought with a large enough effect; an effect the other way counts as inactive or inconclusive;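 note: rhodamine fluorescence freed from ubiquitin-rhodamine substrate followed over time; top concentration of the series differs between compounds; % is set by controls: 0 for no effect and ±100 for the full control effect; nearly all actives have a fitted effect of over 35% in size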); conditions: purified USP1/UAF1, Ub-rhodamine cleavage fluorescence; series mostly up to 54.9 µM
# Outline: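 1nM USP1/UAF1 + cpd, 15 min RT; start w/ Ub-Rho 150nM final; kinetic FL 480/540 nm, 6 reads q60 s. Buffer 50mM HEPES pH 7.8, 0.5mM EDTA, 1mM TCEP, 0.01% Tween-20, 0.1 mg/ml BSA.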
# [13] = Primary qHTS for small molecule stabilizers of the endoplasmic reticulum resident proteome: Secreted ER Calcium Modulated Protein (SERCaMP) assay (AID 1508630; active = well fitted curve in the direction sought with a large enough effect; an effect the other way counts as inactive or inconclusive; note: % is set by controls: 0 for no effect and ±100 for the full control effect); conditions: SH-SY5Y GLuc-SERCaMP (Gaussia luciferase released on ER calcium loss) secretion, thapsigargin, luminescence; series mostly up to 38.4 µM
# Outline: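 GLuc-SERCaMP-expressing SH-SY5Y cells, pretreated 16 h with compound, are challenged with thapsigargin to empty ER calcium stores; after 4 h, coelenterazine is added directly to the medium and luminescence is imaged.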
# [14] = target: 3',5'-cyclic-AMP phosphodiesterase 4B (Homo sapiens) (UniProt Q07343); test: qHTS Assay for Inhibitors of PDE-IV (AID 607; active = well fitted activation curve with a large enough effect in the main read-out, with a control signal flat, not every such curve was filed as active; note: % of control where 0% means no effect); conditions: HEK293 ACTOne CNG channel cells, membrane potential fluorescence; series mostly up to 22.9 µM
# Outline: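 ACTOne HEK293 cells carry a modified cAMP-gated CNG channel and express endogenous PDE4; plated 1000 cells/well, compounds up to 22.9 uM final. Membrane-potential dye fluorescence (ex 535/em 590) was read; parental cells received 10 uM forskolin + 100 uM RO 20-1724.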
# [15] = target: Dual specificity protein kinase CLK4 (Homo sapiens) (UniProt Q9HAZ1); test: qHTS Assay for Inhibitors of CDC-like Kinase 4 (ADP-FP Assay) (AID 1795; active = well fitted curve in the direction sought with a large enough effect; an effect the other way counts as inactive or inconclusive;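 note: recombinant human CLK4 phosphorylating RS repeat peptide at 1 µM ATP; % is set by controls: 0 for no effect and ±100 for the full control effect; nearly all actives have a fitted effect of over 60% in size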); conditions: Transcreener ADP fluorescence polarization; series mostly up to 50 µM
# Outline: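 FP readout: Orange Transcreener ADP2 tracer (4 nM) plus ADP antibody, read after 30 min at room temperature. Kinase step: 6.25 nM Clk4, 100 uM RS peptide, 1 uM ATP, pH 7.5, 1 h.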
# [16] = qHTS Assay for Identification of Small Molecule Agonists for Hypoxia Response Element Signaling Pathway (AID 914; active = well fitted activation curve with a large enough effect in the signal ratio, with a control signal flat, not every such curve was filed as active; the % refers to the signal ratio; note: % of control where 0% means no effect); conditions: ME-180 (cervical carcinoma) HRE-bla reporter, beta-lactamase ratio, CoCl2, 17 h; activation: hits give high values
# Outline: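 Read-out: CCF4 FRET ratio of 460nm to 530nm emission (excitation 405nm) after 2.5 hours at room temperature, taken from HRE-bla ME-180 cells that had been exposed to compound and EC50 CoCl2 for 17 hours.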
# [17] = target: Cytochrome P450 2C9 (Homo sapiens) (UniProt P11712); test: qHTS Assay for Inhibitors and Substrates of Cytochrome P450 2C9 (AID 883; active = well fitted curve in the direction sought with a large enough effect; an effect the other way counts as inactive or inconclusive; note: potency is the fitted concentration of half-maximal effect; nearly all actives have a fitted effect of over 60% in size); conditions: recombinant CYP2C9, luciferin-H luminescence, 60 min; series mostly up to 57.1 µM
# Outline: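 Luminescent read-out of deoxyluciferin hydroxylation, normalized to 57uM sulphaphenazole (AC100). Reaction: 10nM enzyme, 100uM Luciferin-H (equal to KM), 25mM KPO4, 10 min compound preincubation, then 60 min with NADPH regeneration, both at 37C.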
# Chain of Cytochrome P450 1A2 (Homo sapiens) (P05177 whole entry, looked up): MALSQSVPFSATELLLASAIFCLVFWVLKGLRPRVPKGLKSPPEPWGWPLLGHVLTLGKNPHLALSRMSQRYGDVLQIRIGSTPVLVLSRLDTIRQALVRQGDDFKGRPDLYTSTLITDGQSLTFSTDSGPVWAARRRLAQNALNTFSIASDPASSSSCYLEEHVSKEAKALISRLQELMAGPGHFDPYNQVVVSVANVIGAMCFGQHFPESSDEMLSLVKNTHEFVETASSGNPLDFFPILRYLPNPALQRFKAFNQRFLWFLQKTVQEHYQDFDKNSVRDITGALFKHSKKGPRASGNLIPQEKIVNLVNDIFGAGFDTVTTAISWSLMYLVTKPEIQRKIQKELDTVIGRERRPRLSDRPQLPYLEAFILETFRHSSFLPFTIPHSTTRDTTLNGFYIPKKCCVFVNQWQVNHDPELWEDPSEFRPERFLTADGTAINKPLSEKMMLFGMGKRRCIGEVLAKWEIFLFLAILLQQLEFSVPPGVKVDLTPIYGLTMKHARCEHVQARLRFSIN
# Chain of Glucocorticoid receptor (Homo sapiens) (P04150 whole entry, looked up, the tested form may be a part): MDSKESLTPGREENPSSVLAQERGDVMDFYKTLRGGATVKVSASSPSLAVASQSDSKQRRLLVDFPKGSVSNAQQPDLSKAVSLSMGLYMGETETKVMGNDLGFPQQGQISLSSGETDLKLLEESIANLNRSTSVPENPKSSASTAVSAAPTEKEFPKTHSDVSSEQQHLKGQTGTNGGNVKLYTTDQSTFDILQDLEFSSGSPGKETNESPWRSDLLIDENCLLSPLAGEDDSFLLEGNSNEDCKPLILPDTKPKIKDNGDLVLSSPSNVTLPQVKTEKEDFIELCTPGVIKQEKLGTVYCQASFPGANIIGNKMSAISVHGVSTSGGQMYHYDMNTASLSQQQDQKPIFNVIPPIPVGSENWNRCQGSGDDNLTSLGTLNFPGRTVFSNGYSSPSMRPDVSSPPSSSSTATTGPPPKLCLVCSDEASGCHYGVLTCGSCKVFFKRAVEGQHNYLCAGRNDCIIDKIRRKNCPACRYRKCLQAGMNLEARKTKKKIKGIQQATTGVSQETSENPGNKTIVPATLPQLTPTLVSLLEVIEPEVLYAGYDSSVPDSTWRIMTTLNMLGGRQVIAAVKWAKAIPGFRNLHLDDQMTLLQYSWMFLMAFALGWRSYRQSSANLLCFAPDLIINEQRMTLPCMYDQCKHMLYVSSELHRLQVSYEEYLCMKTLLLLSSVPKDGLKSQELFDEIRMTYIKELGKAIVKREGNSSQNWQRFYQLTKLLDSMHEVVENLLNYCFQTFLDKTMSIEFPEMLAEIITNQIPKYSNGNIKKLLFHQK
# Chain of 3',5'-cyclic-AMP phosphodiesterase 4B (Homo sapiens) (Q07343 whole entry, looked up): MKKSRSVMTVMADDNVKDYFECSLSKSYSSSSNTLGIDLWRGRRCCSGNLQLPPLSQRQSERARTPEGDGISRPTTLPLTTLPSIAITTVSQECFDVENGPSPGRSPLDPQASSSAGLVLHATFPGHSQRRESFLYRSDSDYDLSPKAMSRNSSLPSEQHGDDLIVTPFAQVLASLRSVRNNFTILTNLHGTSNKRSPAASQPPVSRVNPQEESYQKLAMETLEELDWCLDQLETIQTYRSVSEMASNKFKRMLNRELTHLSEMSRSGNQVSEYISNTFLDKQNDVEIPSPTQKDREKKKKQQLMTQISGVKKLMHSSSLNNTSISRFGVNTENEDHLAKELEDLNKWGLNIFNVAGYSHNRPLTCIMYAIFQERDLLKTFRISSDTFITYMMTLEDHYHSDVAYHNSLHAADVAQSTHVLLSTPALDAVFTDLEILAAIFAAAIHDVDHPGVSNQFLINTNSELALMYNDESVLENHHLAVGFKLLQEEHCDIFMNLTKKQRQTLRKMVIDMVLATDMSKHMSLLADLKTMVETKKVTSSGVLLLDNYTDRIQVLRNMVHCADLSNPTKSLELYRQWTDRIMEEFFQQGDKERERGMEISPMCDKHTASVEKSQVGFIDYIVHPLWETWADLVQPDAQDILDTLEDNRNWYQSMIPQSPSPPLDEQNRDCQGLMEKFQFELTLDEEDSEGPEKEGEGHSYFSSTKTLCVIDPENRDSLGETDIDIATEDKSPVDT
# Chain of Cytochrome P450 3A4 (Homo sapiens) (P08684 whole entry, looked up): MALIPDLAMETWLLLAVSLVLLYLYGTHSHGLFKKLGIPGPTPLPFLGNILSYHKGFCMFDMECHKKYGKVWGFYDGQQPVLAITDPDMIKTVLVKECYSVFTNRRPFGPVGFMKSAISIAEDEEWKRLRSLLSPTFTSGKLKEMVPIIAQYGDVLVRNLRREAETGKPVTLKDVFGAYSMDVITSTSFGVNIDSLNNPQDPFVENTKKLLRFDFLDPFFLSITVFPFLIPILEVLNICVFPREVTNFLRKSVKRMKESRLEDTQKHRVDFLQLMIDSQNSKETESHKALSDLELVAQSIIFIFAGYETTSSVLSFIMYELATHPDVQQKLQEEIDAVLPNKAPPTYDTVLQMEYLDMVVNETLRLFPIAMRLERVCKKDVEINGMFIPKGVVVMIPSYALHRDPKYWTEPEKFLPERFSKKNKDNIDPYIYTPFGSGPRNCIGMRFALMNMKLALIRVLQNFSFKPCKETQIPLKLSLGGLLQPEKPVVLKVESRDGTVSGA
# Chain of Ubiquitin carboxyl-terminal hydrolase 1 (Homo sapiens) (O94782 whole entry, looked up): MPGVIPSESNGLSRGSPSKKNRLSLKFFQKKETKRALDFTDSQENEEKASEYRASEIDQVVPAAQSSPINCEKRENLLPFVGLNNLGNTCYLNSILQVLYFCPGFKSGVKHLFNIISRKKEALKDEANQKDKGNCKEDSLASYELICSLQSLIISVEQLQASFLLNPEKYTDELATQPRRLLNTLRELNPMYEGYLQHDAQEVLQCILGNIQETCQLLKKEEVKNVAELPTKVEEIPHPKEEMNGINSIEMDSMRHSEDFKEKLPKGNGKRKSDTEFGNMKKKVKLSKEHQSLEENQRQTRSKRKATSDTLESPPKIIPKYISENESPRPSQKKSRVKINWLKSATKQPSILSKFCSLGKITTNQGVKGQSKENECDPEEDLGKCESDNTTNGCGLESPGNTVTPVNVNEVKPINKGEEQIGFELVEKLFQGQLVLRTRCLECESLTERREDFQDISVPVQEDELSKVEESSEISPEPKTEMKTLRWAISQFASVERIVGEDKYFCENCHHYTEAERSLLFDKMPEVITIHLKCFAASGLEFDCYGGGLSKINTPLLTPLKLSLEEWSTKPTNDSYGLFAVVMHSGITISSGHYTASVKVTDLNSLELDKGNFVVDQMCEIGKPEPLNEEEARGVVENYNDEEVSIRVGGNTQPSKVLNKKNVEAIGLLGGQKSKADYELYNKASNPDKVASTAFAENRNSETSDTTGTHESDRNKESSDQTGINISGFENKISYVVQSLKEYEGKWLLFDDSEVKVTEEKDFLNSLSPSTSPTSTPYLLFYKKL
# Chain of Lysosomal acid glucosylceramidase (Homo sapiens) (P04062 whole entry, looked up): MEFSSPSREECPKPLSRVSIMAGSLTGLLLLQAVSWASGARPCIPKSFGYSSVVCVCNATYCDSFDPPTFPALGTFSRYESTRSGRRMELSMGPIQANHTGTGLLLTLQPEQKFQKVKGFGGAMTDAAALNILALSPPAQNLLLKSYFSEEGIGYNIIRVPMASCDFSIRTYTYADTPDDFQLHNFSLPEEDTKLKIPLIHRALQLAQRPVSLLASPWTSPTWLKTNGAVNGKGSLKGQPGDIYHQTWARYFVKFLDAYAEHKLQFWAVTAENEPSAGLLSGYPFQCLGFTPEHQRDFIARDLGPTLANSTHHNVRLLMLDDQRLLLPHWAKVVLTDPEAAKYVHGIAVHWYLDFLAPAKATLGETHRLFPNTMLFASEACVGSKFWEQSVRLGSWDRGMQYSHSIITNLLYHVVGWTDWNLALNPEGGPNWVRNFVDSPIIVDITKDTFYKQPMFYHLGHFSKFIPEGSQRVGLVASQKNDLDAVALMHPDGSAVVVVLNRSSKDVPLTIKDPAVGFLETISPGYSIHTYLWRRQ
# Chain of Cytochrome P450 2C19 (Homo sapiens) (P33261 whole entry, looked up): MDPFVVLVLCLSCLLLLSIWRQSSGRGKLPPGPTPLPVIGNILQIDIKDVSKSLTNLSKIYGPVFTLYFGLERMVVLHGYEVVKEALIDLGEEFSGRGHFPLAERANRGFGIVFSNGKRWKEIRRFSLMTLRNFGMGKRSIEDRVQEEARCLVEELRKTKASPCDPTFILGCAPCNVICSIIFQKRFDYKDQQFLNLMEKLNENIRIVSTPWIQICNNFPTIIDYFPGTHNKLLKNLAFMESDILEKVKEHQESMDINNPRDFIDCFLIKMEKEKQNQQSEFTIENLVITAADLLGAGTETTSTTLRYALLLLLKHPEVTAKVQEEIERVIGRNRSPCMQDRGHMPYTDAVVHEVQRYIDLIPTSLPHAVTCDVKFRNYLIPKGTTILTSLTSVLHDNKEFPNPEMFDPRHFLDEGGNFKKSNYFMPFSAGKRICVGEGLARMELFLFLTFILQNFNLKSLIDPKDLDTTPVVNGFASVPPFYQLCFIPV
# Chain of Dual specificity protein kinase CLK4 (Homo sapiens) (Q9HAZ1 whole entry, looked up): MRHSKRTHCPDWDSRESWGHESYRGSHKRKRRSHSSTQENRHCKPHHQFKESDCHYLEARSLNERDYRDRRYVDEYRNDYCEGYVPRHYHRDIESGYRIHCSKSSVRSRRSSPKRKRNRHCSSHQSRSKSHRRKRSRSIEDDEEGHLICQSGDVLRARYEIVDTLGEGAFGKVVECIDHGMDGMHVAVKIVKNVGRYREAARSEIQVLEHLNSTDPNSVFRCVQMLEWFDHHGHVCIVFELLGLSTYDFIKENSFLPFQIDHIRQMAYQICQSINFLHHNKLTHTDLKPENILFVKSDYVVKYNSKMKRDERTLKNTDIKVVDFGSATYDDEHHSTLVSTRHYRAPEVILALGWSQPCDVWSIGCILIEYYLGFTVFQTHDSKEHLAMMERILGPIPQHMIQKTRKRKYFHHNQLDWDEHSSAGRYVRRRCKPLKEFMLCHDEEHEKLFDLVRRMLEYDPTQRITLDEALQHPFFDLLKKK
SMILES,Potency [1] [µM],"activity change, negative = inhibition [2] [%]",Potency [3],"activity change, negative = inhibition [4] [%]","activity, negative = inhibition [5] [%]",Potency [6] [µM],Potency [7] [µM],Potency [8],Potency [9],Potency [10],Potency [11],Potency [12],outcome [13],Potency [14],Potency [15],activation [16] [%],Potency [17]
COc1ccccc1-c1cc(Nc2ccn[nH]2)ncn1,> 11.4,-9.99,0.631 µM (active),2.51,6.94,> 46,> 46,inactive,3.98 µM (active),inactive,6.31 µM (active),inactive,inactive,,,,
N#Cc1cccc(-c2cc(NCc3cccnc3)ncn2)c1,> 11.4,11.5,0.0398 µM (active),3.13,-25.4,> 46,> 46,inactive,2.51 µM (active),,,inactive,inactive,inactive,,,
CC(=O)NCCNc1nc(-c2c(C)noc2C)nc2ccccc12,,5.25,1.58 µM (active),6.76,1.96,> 46,> 46,inactive,,inactive,,inactive,inactive,inactive,inactive,,
O=c1c(CCc2ccccc2)nc2cnc(N3CCOCC3)nc2n1Cc1ccc(F)cc1,> 11.4,-10.7,10 µM (active),-2.42,17.6,> 9.22,> 46,inactive,,,,,inactive,,,,
O=c1c(-c2ccc(F)cc2)nc2cncnc2n1C1CC1,> 11.4,-6.77,0.158 µM (active),2.7,-6.49,> 9.22,> 46,inactive,,,,,inactive,,,,
COc1ccc(-n2c(=O)c(C)nc3cnc(N(C)C)nc32)cc1,> 11.4,-8.91,6.31 µM (active),5.39,-5.54,> 9.22,> 46,inactive,,inactive,,,inactive,inactive,,,
COc1ccc(-n2c(=O)cnc3cnc(Oc4cccc(Cl)c4)nc32)cc1,> 11.4,-9.58,7.94 µM (active),4.93,-9.34,> 9.22,> 46,inactive,,inactive,,,inactive,inactive,,,
COc1ccc(Oc2ncc3nc(-c4ccc(Cl)cc4)c(=O)n(C)c3n2)cc1,> 11.4,-22.1,0.631 µM (active),-2.12,-5.79,> 9.22,> 46,inactive,,inactive,,,inactive,inactive,,,
O=c1c(-c2cccc(F)c2)nc2cncnc2n1C1CC1,> 11.4,-9.05,1.58 µM (active),-1.62,1.43,> 9.22,> 46,inactive,,inactive,,,inactive,inactive,,,
COc1ccc(Oc2ncc3nc(C)c(=O)n(C)c3n2)cc1,> 11.4,14.2,12.6 µM (active),-1.39,-6.21,> 9.22,> 46,inactive,,inactive,,,inactive,inactive,,,
COc1ccc(Oc2ncc3nc(C)c(=O)n(CCC#N)c3n2)cc1,> 11.4,-15.5,25.1 µM (active),8.56,-12.9,> 9.22,> 46,inactive,,,,,inactive,inactive,,,
COc1ccc(-n2c(=O)c(CCc3ccccc3)nc3cnc(N(C)C)nc32)cc1,> 11.4,0.546,3.16 µM (active),-2.06,0.00123,> 9.22,> 46,inactive,,inactive,,,inactive,inactive,,10.3,
COc1ccc(-c2nc3cnc(N4CCOCC4)nc3n(CCC#N)c2=O)cc1,> 11.4,3.37,3.16 µM (active),2.6,16.9,> 9.22,> 46,inactive,,,,,inactive,inactive,,,
COCCn1c(=O)c(-c2cc(F)cc(F)c2)nc2cnc(Oc3cccc(Cl)c3)nc21,> 11.4,30.2,5.01 µM (active),-9.31,24.9,> 9.22,> 46,inactive,,inactive,,,inactive,inactive,,,3.98 µM (active)
CN(C)c1ncc2ncc(=O)n(C)c2n1,> 11.4,-20.1,6.31 µM (active),0.153,-5.5,> 9.22,> 46,inactive,,,,,inactive,inactive,,,
